Results reported in PubChem BioAssay (Tox21).
Records with an inconclusive call do not appear. A structure can be active in one record and inactive in another. Active and inactive are the calls of the source. Unless noted, calls follow the shape of the dose curve; as a rule, active = well fitted curve in the direction sought with a large enough effect in the repeat runs; inconclusive = weak or mixed curves; inactive = no such curve, though single readings can be large; an effect the other way counts as inactive or inconclusive.

Experiments:
[1] = qHTS assay to identify small molecule antagonists of the retinoid acid receptor (RAR) signaling pathway - cell viability counter screen (AID 1159551); also: nearly all actives have a fitted effect of over 35% in size; also: potency is read from the fitted curve at half-maximal effect
In short: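 In this counter screen, the RARE-luciferase line C3RL4 was exposed for 6 h at 37 C and 5% CO2 to compounds with retinol at 1 uM final. Cellular ATP, read by luminescence, served as the viability measure.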

[2] = qHTS assay to identify small molecule antagonists of the estrogen related receptor (ERR) signaling pathway from Tox21 library - cell viability counter screen (AID 1224834); also: nearly all actives have a fitted effect of over 30% in size; also: potency is read from the fitted curve at half-maximal effect
In short: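 Counter screen run in ERR cells (2,000 cells/well): cells pre-incubated 6 h, then treated with compounds for 17.5 h at 37 C. Fluorescence was read 30 min after CellTiter-Fluor addition.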

[3] = biological target: Luciferin 4-monooxygenase (Photinus pyralis) (UniProt P08659); experiment: qHTS assay to identify small molecule inhibitors of firefly luciferase (AID 1224835); also: nearly all actives have a fitted effect of over 25% in size; also: potency is read from the fitted curve at half-maximal effect
Sequence of Luciferin 4-monooxygenase (Photinus pyralis) (P08659 whole entry, looked up): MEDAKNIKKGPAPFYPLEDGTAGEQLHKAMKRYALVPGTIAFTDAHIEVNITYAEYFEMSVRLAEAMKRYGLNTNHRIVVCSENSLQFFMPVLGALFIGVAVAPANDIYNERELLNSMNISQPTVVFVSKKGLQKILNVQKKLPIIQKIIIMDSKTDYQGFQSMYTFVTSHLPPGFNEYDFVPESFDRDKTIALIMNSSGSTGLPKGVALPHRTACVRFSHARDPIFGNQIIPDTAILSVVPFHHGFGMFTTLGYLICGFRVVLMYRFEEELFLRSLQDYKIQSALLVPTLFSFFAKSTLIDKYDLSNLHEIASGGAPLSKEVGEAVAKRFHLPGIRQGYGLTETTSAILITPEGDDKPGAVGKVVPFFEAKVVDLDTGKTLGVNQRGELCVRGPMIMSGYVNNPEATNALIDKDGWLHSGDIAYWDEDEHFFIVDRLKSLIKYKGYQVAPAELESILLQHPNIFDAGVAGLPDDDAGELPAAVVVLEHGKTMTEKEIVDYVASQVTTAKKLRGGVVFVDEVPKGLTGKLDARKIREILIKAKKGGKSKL
In short: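 Biochemical qHTS: compounds run as interplate titrations against purified firefly enzyme, with D-luciferin and ATP each at its KM concentration. Light output recorded by CCD imaging.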

[4] = qHTS assay to identify small molecule agonists of the constitutive androstane receptor (CAR) signaling pathway - cell viability counter screen (AID 1224836); also: nearly all actives have a fitted effect of over 45% in size; also: potency is read from the fitted curve at half-maximal effect
In short: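 Cell viability multiplexed with the CAR agonist screen: CellTiter-Fluor fluorescence after 23 hr at 37 C. HepG2-CYP2B6-hCAR cells got compounds at 15 concentrations with PK11195 at 0.75 uM final.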

[5] = qHTS assay to identify small molecule antagonists of the constitutive androstane receptor (CAR) signaling pathway - cell viability counter screen (AID 1224837); also: nearly all actives have a fitted effect of over 45% in size; also: potency is read from the fitted curve at half-maximal effect
In short: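 CITCO at 50 nM final was added alongside compounds (15 concentrations) to double-stable hCAR/CYP2B6-2.2kb HepG2 cells. Following 23 hr at 37 C, cell viability was quantified by CellTiter-Fluor fluorescence intensity.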

[6] = biological target: Nuclear receptor subfamily 1 group I member 3 (Homo sapiens) (UniProt Q14994); experiment: qHTS assay to identify small molecule antagonists of the constitutive androstane receptor (CAR) signaling pathway (AID 1224838); also: nearly all actives have a fitted effect of over 40% in size; also: potency is read from the fitted curve at half-maximal effect
Sequence of Nuclear receptor subfamily 1 group I member 3 (Homo sapiens) (Q14994 whole entry, looked up): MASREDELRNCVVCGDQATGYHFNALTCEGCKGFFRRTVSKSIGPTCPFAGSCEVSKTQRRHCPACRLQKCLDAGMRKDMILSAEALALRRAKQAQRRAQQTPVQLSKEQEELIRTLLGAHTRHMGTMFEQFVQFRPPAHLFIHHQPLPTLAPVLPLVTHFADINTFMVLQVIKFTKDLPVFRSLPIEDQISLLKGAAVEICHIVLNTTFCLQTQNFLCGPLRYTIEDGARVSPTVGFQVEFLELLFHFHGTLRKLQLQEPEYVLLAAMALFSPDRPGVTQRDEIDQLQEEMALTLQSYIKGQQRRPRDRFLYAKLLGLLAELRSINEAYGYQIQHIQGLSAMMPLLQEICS
In short: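 Inhibition of CITCO-driven (50 nM final) CYP2B6 reporter expression is measured in HepG2 cells stably carrying hCAR. Fifteen compound concentrations are applied for 24 h at 37 C, followed by luciferase luminescence.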

[7] = biological target: Nuclear receptor subfamily 1 group I member 3 (Homo sapiens) (UniProt Q14994); experiment: qHTS assay to identify small molecule agonists of the constitutive androstane receptor (CAR) signaling pathway (AID 1224839); also: nearly all actives have a fitted effect of over 15% in size; also: potency is read from the fitted curve at half-maximal effect; as to activation: series mostly up to about 92 µM
In short: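 Luminescent ONE-Glo read-out after 24 hr, 37 C exposure of double-stable HepG2-CYP2B6-hCAR reporter cells to a 15-point compound series, in the presence of 0.75 uM PK11195 (final).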

[8] = qHTS assay to identify small molecule antagonists of the estrogen related receptor signaling pathway with the pleiotropic PPARgamma coactivator (PGC) from Tox21 10K library - cell viability counter screen (AID 1224840; active = well fitted cell-killing curve with a large enough effect in the repeat runs, not every such curve was filed as active; also: nearly all actives have a fitted effect of over 40% in size; also: potency is read from the fitted curve at half-maximal effect)
In short: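 Readout: fluorescence intensity from CellTiter-Fluor after 30 min at 37 C/5% CO2. Preceded by 17.5 h treatment of PGC/ERR cells with DMSO-dissolved compounds, added 6 h post-seeding.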

[9] = biological target: Thyrotropin receptor (Homo sapiens) (UniProt P16473); experiment: qHTS assay to identify small molecule agonists of the thyroid stimulating hormone receptor (TSHR) signaling pathway (AID 1224843; calls by dose curve; also: nearly all actives have a fitted effect of over 45% in size; also: potency is read from the fitted curve at half-maximal effect)
Sequence of Thyrotropin receptor (Homo sapiens) (P16473 whole entry, looked up): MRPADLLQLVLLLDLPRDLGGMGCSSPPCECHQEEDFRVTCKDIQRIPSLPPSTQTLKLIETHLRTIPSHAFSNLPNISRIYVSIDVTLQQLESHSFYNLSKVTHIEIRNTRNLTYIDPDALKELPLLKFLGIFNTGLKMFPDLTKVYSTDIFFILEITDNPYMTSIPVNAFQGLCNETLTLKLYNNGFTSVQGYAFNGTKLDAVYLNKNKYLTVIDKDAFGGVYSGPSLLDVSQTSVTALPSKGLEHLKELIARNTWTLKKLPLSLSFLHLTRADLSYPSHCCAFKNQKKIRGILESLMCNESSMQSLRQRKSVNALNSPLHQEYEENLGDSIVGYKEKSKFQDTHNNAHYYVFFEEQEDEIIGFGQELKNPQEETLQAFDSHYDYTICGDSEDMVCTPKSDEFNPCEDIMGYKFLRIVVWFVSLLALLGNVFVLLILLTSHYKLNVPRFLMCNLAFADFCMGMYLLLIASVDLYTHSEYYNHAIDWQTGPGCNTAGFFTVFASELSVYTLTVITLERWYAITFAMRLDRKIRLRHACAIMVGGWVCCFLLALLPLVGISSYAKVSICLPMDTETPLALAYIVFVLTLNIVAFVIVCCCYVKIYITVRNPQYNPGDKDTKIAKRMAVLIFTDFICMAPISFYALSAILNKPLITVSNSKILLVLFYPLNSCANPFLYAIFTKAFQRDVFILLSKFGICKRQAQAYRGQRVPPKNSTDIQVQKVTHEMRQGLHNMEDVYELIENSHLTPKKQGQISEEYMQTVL
In short: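 HEK293/TSHR, 800 cells/well; cpd 30 min RT; add cAMP-d2 + anti-cAMP-cryptate, 1 h RT; fluorescence read on plate reader. 15-pt titration, n=3.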

[10] = qHTS assay to identify small molecule agonists of the estrogen related receptor signaling pathway with the pleiotropic PPARgamma coactivator (PGC) from Tox21 10K library (AID 1224842); also: nearly all actives have a fitted effect of over 15% in size; also: potency is read from the fitted curve at half-maximal effect
In short: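 PGC/ERR reporter cell line, 2,000 cells per well, incubated 6 h at 37 C before 23 nL compound in DMSO was added. After 18 h at 37 C, One-Glo luminescence read following 30 min at room temperature.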

[11] = qHTS assay to identify small molecule antagonists of the retinoic acid receptor (RAR) signaling pathway (AID 1159552; also: nearly all actives have a fitted effect of over 50% in size; also: potency is read from the fitted curve at half-maximal effect)
In short: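 Luminescent RARE reporter read-out in C3RL4 cells: 6 hr co-treatment at 37 C of test compounds with retinol at 1 uM final. Cells plated overnight beforehand; luciferase reagent incubated 30 min at room temperature before reading.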

[12] = qHTS assay to identify small molecule antagonists of the estrogen related receptor signaling pathway with the pleiotropic PPARgamma coactivator (PGC) from Tox21 10K library (AID 1224841; call rule not given here; also: actives are mostly falling curves and most rising ones were filed inactive; nearly all actives have a fitted effect of over 50% in size; also: potency is read from the fitted curve at half-maximal effect)
In short: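 One-Glo luminescence, measured after half an hour at room temperature, quantified reporter output of PGC/ERR cells. These had been plated at 2,000 per well, incubated 6 h, dosed with compounds in DMSO, then kept 18 h at 37 C.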

[13] = qHTS assay to identify small molecule agonists of the retinoic acid receptor (RAR) signaling pathway (AID 1159553); also: potency is read from the fitted curve at half-maximal effect
In short: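 In this cell-based screen, 1,000 C3RL4 cells per well were cultured overnight, dosed with test chemicals in DMSO for 6 hr, and assessed for RARE luciferase luminescence.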

[14] = qHTS assay to identify small molecule antagonists of the estrogen related receptor (ERR) signaling pathway - cell viability counter screen (AID 1224818); also: series mostly up to about 46 µM
In short: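 Viability of ERR cells, CellTiter-Fluor fluorescence; 17.5 h compound exposure at 37 C, DMSO vehicle; 30 min reagent incubation at 37 C/5% CO2.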

[15] = qHTS assay to identify small molecule antagonists of the estrogen related receptor signaling pathway with the pleiotropic PPARgamma coactivator (PGC) cell viability counter screen (AID 1224822; also: potency is read from the fitted curve at half-maximal effect)
In short: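 17.5 h compound treatment of PGC/ERR cells at 37 C; readout CellTiter-Fluor fluorescence; run alongside the PGC/ERR antagonist screen to flag cytotoxic compounds.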
% is scaled to controls: 0 for no effect and ±100 for the full control effect.

BrCBr
inactive: Potency [1] | Potency [2] | Potency [3] | Potency [4] | Potency [5] | Potency [6] | Potency [7] | Potency [8] | Potency [9]

COc1ccc(N)cc1N
active: Potency [2] 31.6 µM | Potency [3] 41.2 µM | Potency [4] 63.1 µM | Potency [5] 70.8 µM
inactive: Potency [1] | Potency [10]
28.2 µM (active) and inactive: Potency [8]

ClC(Cl)=C(Cl)Cl
inactive: Potency [1] | Potency [2] | Potency [3] | Potency [5] | Potency [6] | Potency [7] | Potency [8] | Potency [9]

CC[C@H]1C[C@@H]2C[C@H]3c4[nH]c5ccc(OC)cc5c4CCN(C2)[C@@H]13
inactive: Potency [1] | Potency [11] | Potency [3] | Potency [4] | Potency [6] | Potency [7] | Potency [10]
active: Potency [12] 53.5 µM

CC(C)CCCCCCCOP(=O)(Oc1ccccc1)Oc1ccccc1
inactive: Potency [1] | Potency [2] | Potency [3] | Potency [4] | Potency [5] | Potency [6] | Potency [8] | Potency [10]
active: Potency [7] 27.4 µM | Potency [9] 24.5 µM

CN(CCCC(O)c1cccnc1)N=O (stereo unspecified)
inactive: Potency [1] | Potency [11] | Potency [2] | Potency [4] | Potency [5] | Potency [8] | Potency [9]

CN(C)CCc1c[nH]c2cccc(O)c12
inactive: Potency [1] | Potency [2] | Potency [3] | Potency [8]

COc1ccc(/C(=C/C(=O)N2CCOCC2)c2ccc(Cl)cc2)cc1OC
inactive: Potency [1] | Potency [13] | Potency [3] | Potency [4] | Potency [5] | Potency [6] | Potency [7] | Potency [8] | Potency [12] | Potency [10] | Potency [9]

CN(C)CCc1c[nH]c2ccc(O)cc12
inactive: Potency [1] | Potency [2] | Potency [4] | Potency [5] | Potency [6] | Potency [8] | Potency [9]

Nc1ccccc1C(=O)Oc1ccc2ccccc2c1
active: Potency [13] 0.193 µM | Potency [3] 1.78 µM | Potency [7] 54.5 µM
inactive: Potency [1] | Potency [2] | Potency [4] | Potency [5] | Potency [6] | Potency [8] | Potency [9]

OC(c1ccc(Cl)cc1)(c1ccc(Cl)cc1)C(Cl)(Cl)Cl
inactive: Potency [1] | Potency [13] | Potency [2] | Potency [4] | Potency [5] | Potency [6] | Potency [8] | Potency [12] | Potency [10]

OC(Cc1ccccc1Cl)(Cn1cncn1)C1(Cl)CC1 (stereo unspecified)
inactive: Potency [1] | Potency [11] | Potency [3] | Potency [5] | Potency [6] | Potency [8] | Potency [10] | Potency [9]
active: Potency [12] 54.5 µM

c1cc[c]([Sb]([c]2ccccc2)[c]2ccccc2)cc1
active: Potency [11] 61.1 µM | Potency [7] 15.4 µM
inactive: Potency [1] | Potency [2] | Potency [3] | Potency [4] | Potency [5] | Potency [9]

CC(C)(O)c1cnn2c(-c3ccc(F)c(-c4c(F)cccc4C#N)c3)cnc2n1
inactive: Potency [1] | Potency [13] | Potency [3] | Potency [5] | Potency [6] | Potency [8] | Potency [10] | Potency [9]

Nc1c(Oc2ccccc2)cc(O)c2c1C(=O)c1ccccc1C2=O
active: Potency [7] 6.68 µM
inactive: Potency [1] | Potency [11] | Potency [4] | Potency [5] | Potency [6] | Potency [8]

CCc1ccccc1C
inactive: Potency [1] | Potency [11] | Potency [2] | Potency [3] | Potency [5] | Potency [8] | Potency [12] | Potency [10] | Potency [9]

C[C@@H]1O[C@@H](O[C@@H]2C=C3CC[C@@H]4[C@H](CC[C@]5(C)[C@@H](c6ccc(=O)oc6)CC[C@]45O)[C@@]3(C)CC2)[C@H](O)[C@H](O)[C@H]1O
active: Potency [2] 0.0298 µM | Potency [4] 0.119 µM | Potency [6] 0.0841 µM | Potency [12] 0.0237 µM
inactive: Potency [1] | Potency [13] | Potency [3] | Potency [7] | Potency [10]

O=C(Cl)c1ccc(Cl)cc1
inactive: Potency [1] | Potency [11] | Potency [2] | Potency [3] | Potency [4] | Potency [5] | Potency [8] | Potency [9]

CNC(C)Cc1ccc2c(c1)OCO2 (stereo unspecified)
inactive: Potency [1] | Potency [11] | Potency [3] | Potency [4] | Potency [6] | Potency [7] | Potency [8] | Potency [9]

[Cl][Sn]([c]1ccccc1)([c]1ccccc1)[c]1ccccc1
inactive: activation [7] -23.6% [at 19 µM] | activation [10] -35.3% [at 19 µM]
active: Potency [1] 4.61 µM | Potency [11] 0.092 µM | Potency [2] 1.16 µM | Potency [3] 6.01 µM | Potency [5] 2.06 µM | Potency [6] 0.206 µM | Potency [8] 0.82 µM | Potency [12] 0.82 µM

C=CC(=O)OCCCCOC(=O)C=C
inactive: Potency [3] | Potency [7] | Potency [12]
active: Potency [2] 54.5 µM | Potency [5] 61.1 µM | Potency [8] 48.6 µM | Potency [10] 21.7 µM

O=CC(Br)(Br)Br
active: Potency [11] 27.2 µM | Potency [2] 24.3 µM | Potency [3] 17.8 µM | Potency [4] 30.5 µM | Potency [5] 27.2 µM | Potency [6] 30.5 µM | Potency [8] 15.3 µM | Potency [9] 30.5 µM

Clc1ccc(C(c2ccc(Cl)cc2)C(Cl)(Cl)Cl)cc1
17.4 µM (active) and inactive: Potency [12]
inactive: Potency [1] | Potency [2] | Potency [4] | Potency [5] | Potency [8] | Potency [10]

CCCSP(=O)(OCC)SCCC
active: Potency [7] 25.2 µM
inactive: Potency [11] | Potency [13] | outcome [14] | Potency [15] | Potency [2] | Potency [4] | Potency [5] | Potency [6] | Potency [8]

Oc1cc(Cl)c(Cl)c(Cl)c1
active: Potency [12] 36.6 µM
inactive: Potency [1] | Potency [3] | Potency [7] | Potency [10] | Potency [9]

CCN(CC)c1c([N+](=O)[O-])cc(C(F)(F)F)c(N)c1[N+](=O)[O-]
inactive: Potency [3] | Potency [4] | Potency [5] | Potency [6]
active: Potency [7] 48.6 µM | Potency [9] 13.7 µM

CC(C)(C)c1ccc(CSc2cnn(C(C)(C)C)c(=O)c2Cl)cc1
inactive: Potency [13] | Potency [3] | Potency [6] | Potency [7] | Potency [8] | Potency [10]
active: Potency [12] 0.0049 µM

CC(C)N1C(=O)N(c2ccccc2)CSC1=NC(C)(C)C
inactive: Potency [3] | Potency [5] | Potency [6] | Potency [10] | Potency [9]
active: Potency [7] 24.3 µM

CCCCCCCCc1ccc(O)cc1
inactive: Potency [11] | Potency [6] | Potency [9]
active: Potency [15] 52.4 µM | Potency [2] 61.5 µM | Potency [4] 69 µM | Potency [7] 48.9 µM

N#C/C=C/c1ccccc1
inactive: Potency [1] | Potency [3] | Potency [4] | Potency [5] | Potency [6] | Potency [7] | Potency [8]

Cc1ccc(C(=O)Cl)cc1
inactive: Potency [1] | Potency [4] | Potency [5] | Potency [6] | Potency [7] | Potency [8] | Potency [12] | Potency [10] | Potency [9]

CC(C)OS(C)(=O)=O
inactive: Potency [11] | Potency [13] | Potency [2] | Potency [3] | Potency [4] | Potency [5] | Potency [6] | Potency [7] | Potency [8] | Potency [9]

Clc1ccc(CO/N=C(\Cn2ccnc2)c2ccc(Cl)cc2Cl)c(Cl)c1
inactive: Potency [3] | Potency [5] | Potency [6]

CCCCCCCCCCCCCCC(Br)C(=O)O (stereo unspecified)
inactive: Potency [11] | Potency [13] | Potency [2] | Potency [5] | Potency [6] | Potency [7] | Potency [8]
